# HCV inhibitor: HCV inhibition; Huh7.5.1 HCVcc-Cre infection, luciferase reporter, 44 h; Potency, µM (series often up to 41.8 µM), inactives show at the top dose activity change, negative = inhibition, usual class: inhibitors; 340,000 tested, 3.4% active; active = well fitted inhibition curve with a large enough effect; inconclusive = small, poorly fitted or top-dose-only effect, or another doubt; inactive = no such curve, though single readings can be large or run the other way; also: potency is read from the fitted curve at half-maximal effect
#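 A cell-based infection assay in which seeded cells (1,000 per well) receive test compound after 4 h, are inoculated with HCVcc-Cre at approximately 0.5 moi, and are incubated 44 h before luminescence detection.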
# FMDV antiviral: foot and mouth disease virus antiviral activity. Potency, µM (highest dose often 57.9 µM), for inactives: at the highest dose activity change, negative = inhibition, actives largely listed as inhibitors. 410,000 tested, 1.2% active. FMDV antiviral cell-based qHTS; calls by dose curve; tested in HEK293T cells; also: read-out not given here; potency is read from the fitted curve at half-maximal effect; nearly all actives have a fitted effect of over 45% in size
# LASV entry inh: Lassa virus entry inhibition; Lassa virus pseudotype entry inhibition, cell reporter; Potency, µM (doses to about 37.9 µM), without a hit: at the highest dose activity change, negative = inhibition, actives largely listed as inhibitors; 300,000 tested, 1.2% active; calls by dose curve; tested in HEK293 cells; also: potency is read from the fitted curve at half-maximal effect; nearly all actives have a fitted effect of over 50% in size
# HCMV antiviral: blocks human cytomegalovirus replication; HFF cells, HCMV-luciferase reporter, 72 h; stronger effect = lower value; activity change, negative = inhibition, % at 57.5 µM; 410,000 tested, 4.5% active; AID 1259415; in the data active = activity change below about -60%; inconclusive = no clear call, values can overlap the other calls; inactive = above about -39%
#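 Luciferase read-out from HCMV-luciferase-infected HFFs (MOI 1 PFU/cell) 72 h post infection at 37C; compounds added after 16 h cell attachment; activity normalized between buffer-only basal and Salinomycin (10uM) inhibitor controls.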
# Marburg entry inh: blocks Marburg virus binding to or entry into cells; Marburg virus pseudotyped entry inhibition, cell reporter; Potency, µM (titrated, usually from 37.8 µM), without a hit: top-dose activity change, negative = inhibition, most hits filed as inhibitors; 300,000 tested, 1.8% active; AID 540276; calls by dose curve; tested in HEK293 cells; also: potency is read from the fitted curve at half-maximal effect
# * hit, by the source's call; u = inconclusive; x = not tested or not shown; + = active, no number; ! = repeats disagree; [ ] = dose if it differs, or a comment. Sampled rows, rich in hits. Any-hit rate of the full collection: about 7.9%. % is scaled to controls: 0 for no effect and ±100 for the full control effect.
SMILES,HCV inhibitor,FMDV antiviral,LASV entry inh,HCMV antiviral,Marburg entry inh
C=CCn1cc(CN2CCC(C(=O)Nc3cccc(-c4cccc(F)c4)c3)CC2)c(C)n1,u,u,-1.2%,-19.6,u
Oc1ccc(/C=C/c2nc(-c3ccccc3O)n(-c3ccccc3)n2)c(O)c1,x,-1.4%,-24.3%[46.1 µM],u,u
Cc1cccc(N2CCN(S(=O)(=O)c3ccc4oc(=O)c5ncn(C)c5c4c3)CC2)c1C,x,4.3%,16.3%[46.1 µM],-4.6,-12.2%[46.1 µM]
CCCCOc1ccc(-n2nc(C)cc2C)nn1,8.5%,17.7%,30.0%,-82.4*,16.3%
Clc1ccc(-c2nc3sccn3c2/C=N/OCc2ccc(Cl)c(Cl)c2)cc1,x,-0.9%,x,x,x
COc1ccc(NC(=O)CCN2C(=O)c3ccccc3C2=O)c(OC)c1,0.9%,5.4%,1.6%,6.2,-2.9%
Cc1ccc(Cl)cc1N1CCN(C(=O)COc2cc(=O)n(C)c3ccccc23)CC1,x,u,-7.4%[46.1 µM],-26.3,6.3%[46.1 µM]
CS(=O)(=O)N1CCc2cc(S(=O)(=O)Nc3ccc4c(c3)OCCO4)ccc21,u,-21.1%,-19.1%,-84.4*,u
COc1cc(OC)c(OC)cc1CN1CCN(Cc2cccn2C)CC1,-7.8%,-5.9%,-0.5%,16.6,20.6µM*
CN(C)c1ncc(C2=C(Cl)C(=O)C(N3CCCC3)=C(Cl)C2=O)s1,7.94µM*,u,u,-63.7*,u
COc1ccc2[nH]c(C(=O)N/N=C/c3ccc(OC)c(O)c3)cc2c1,-13.9%,7.4%,5.62µM*,-74.0*,u
O=C(O)c1ccc(N=Nc2c(O)[nH]c3ccccc23)cc1,0.3%,u,5.01µM*,14.8,1.78µM*
O=S(=O)(Nc1ccc2c(c1)OCCO2)c1cccs1,4.4%,x,10.1%,-76.7*,10.8%
O=C(CN(CCO)c1ccccc1)Nc1cccc(S(=O)(=O)N2CCCC2)c1,-9.1%,-13.8%,-25.1%[46.1 µM],-12.6,u
O=C(NNC(=O)c1ccccc1O)c1ccc(S(=O)(=O)Nc2ccccc2F)cc1,15.8µM*,16.1%,4.3%,-3.6,1.5%[46.1 µM]
Cc1ccc(C)c(S(=O)(=O)N2CCN(C(=O)c3ccc(N4CCCC4)c([N+](=O)[O-])c3)CC2)c1,-0.2%,-20.8%,-15.7%[46.1 µM],-3.4,-10.6%[46.1 µM]
Cc1cc(C)cc(-n2c(SCC(=O)N3CCOCC3)nc3c([nH]c4ccccc43)c2=O)c1,x,u,u,14.8,x
COc1ccc(C(CNC(=O)c2cccc(S(=O)(=O)Nc3ccc(C)cc3)c2)N2CCCCC2)cc1 (centres undefined),3.16µM*,4.9%,u,13.9,u
NC(=O)c1cc(N2CC2)c([N+](=O)[O-])cc1[N+](=O)[O-],0.3%,1.26µM*,-15.0%,-12.6,u
COc1cc(-c2cccc(Cl)c2)cc2c1OCCN(C(=O)CCn1ccc(C)n1)C2,x,-14.8%,x,x,x
COc1cccc(C=NN2CCCCCC2)c1OC,-14.5%,37.0%,-2.2%[46.1 µM],-30.0,u
O=C(c1cccc(S(=O)(=O)N2CCN(c3ccc(F)cc3)CC2)c1)N1CCCC(C(F)(F)F)C1 (centres undefined),u,u,u,-61.2*,7.94µM*
Cn1c(=O)n(C)c2cc(N3CCCCC3)c(NC(=O)c3ccc(C(C)(C)C)cc3)cc21,x,u,23.9%[46.1 µM],3.5,2.8%[46.1 µM]
Cc1ccccc1Cc1c(C)nc2nc(SCC(=O)NCCCN3CCCC3)nn2c1C,u,-0.7%,9.3%[46.1 µM],-25.2,u
O=C(Nc1cccc2ccccc12)c1ccc(OC(=S)N2CCOCC2)cc1,u,x,1.46µM*,-35.9,2.59µM*
SMILES,HCV inhibitor,FMDV antiviral,LASV entry inh,HCMV antiviral,Marburg entry inh
CCOC(=O)c1c(-c2ccc(OC)cc2)oc2ccc(OCc3ccccc3C)cc12,x,2.6%,-7.4%[46.1 µM],-13.2,28.1%[46.1 µM]
N#Cc1nc(-c2ccccc2Cl)oc1NCC1CCCO1 (centres undefined),12.6µM*,-7.3%,x,25.7,x
CC(=O)c1ccc(N2Cc3ccccc3C2=NC(=O)c2cccs2)cc1,u,1.7%,7.94µM*,195.8,u
CCN1c2ccccc2N(C)C1(C)c1ccccc1 (centres undefined),-26.6%,u,u,x,u
Cc1cc(N2CCN(C(=O)c3ccco3)CC2)n2nc(C)c(-c3ccccc3)c2n1,3.55µM*!,u,-7.7%,-21.9,-18.6%
Cc1nc2ccc(NC(=O)c3cccc(S(=O)(=O)N(C)c4ccccc4)c3)cc2s1,10µM*,25.1µM*,u,x,17.8µM*
O=C(CSc1nc2ccccc2c(=O)n1CC1CCCO1)NCC1CCCO1 (centres undefined),13.2%,-6.9%,-2.4%,8.4,3.6%
Cc1ccc(C(OCC(O)CNCc2ccc(F)cc2)c2ccccc2)cc1 (centres undefined),8.91µM*,u,x,-102.0*,x
c1ccc2sc(-c3ccc4c(c3)OCO4)nc2c1,u,-76.3%,9.2µM*,x,u
O=C(Cn1cc(C(=O)C2CCCCC2)c2ccccc21)Nc1ccccc1Cl,x,-24.9%,16.5%[46.1 µM],-14.1,-29.1%[46.1 µM]
CC(C)OC(=O)OCOP(=O)(CO[C@H](C)Cn1cnc2c(N)ncnc21)OCOC(=O)OC(C)C,x,x,x,-17.3,x
COc1cc(/C=C2/CCc3ccccc3C2=O)cc(OC)c1OC,u,u,u,u,11.2µM*
COCCN1Cc2cccc(C(=O)Nc3cccc(-c4nc5ccccc5[nH]4)c3)c2C1=O,u,-12.3%,u,-69.1*,u
CCOc1ccccc1CNC(=O)CCCn1c(=O)c2cccn2c2ccc(F)cc21,x,u,0.1%[46.1 µM],33.4,x
O=C1N(Cc2ccccc2)c2ccccc2C1(O)c1c[nH]c2ccccc12 (centres undefined),x,-20.5%,-16.7%[46.1 µM],15.4,-23.6%[46.1 µM]
COc1ccc2[nH]c(=O)c(CN(Cc3cccs3)Cc3nnnn3C(C)(C)C)cc2c1,-14.9%,-27.7%,-14.7%,-67.0*,18.3µM*!
CCN1C(=O)C(Cc2nc3ccccc3c(=O)n2-c2ccc(OC)cc2)c2ccccc21 (centres undefined),x,-18.7%,0.8%[46.1 µM],-18.7,-3.8%[46.1 µM]
CC(=O)Nc1cc2ccccc2oc1=O,10.8%,18.6%,-0.1%,-26.1,1.2%[46.1 µM]
Cc1ccc(S(=O)(=O)N(CC(=O)Nc2cccc([N+](=O)[O-])c2)C2CCCCC2)cc1,-16.1%,-7.4%,u,u,u
CC(=O)Nc1cccc(Oc2nc(-c3ccccn3)nc3ccccc23)c1,u,u,2.7%,-61.2*,u
COc1cccc(CN2CCC(n3cc(C(=O)NC4CCCC4)nn3)CC2)c1O,x,-17.1%,x,x,x
O=C1[C@H]2[C@@H]3[C@@H](O)[C@H](O)CC(=NOCc4ccccc4)[C@@H]3CC[C@H]2C(=O)N1C[C@@H]1CCCO1,x,x,x,x,6.1%[14.2 µM]
O=C(NCCC1=CCCCC1)c1ccc([N+](=O)[O-])cc1,6.9%,3.5%,u,-17.0,u
COc1ccc(C(c2c(NC(=O)c3ccccc3)sc(C)c2C)N2CCN(CCO)CC2)cc1 (centres undefined),-8.3%,-18.5%,u,-9.8,u
C[N+]1=C(/C=N/O)CCCC1,x,x,x,x,2.4%
